Test results reported in PubChem BioAssay (NCI).
About 83,000 compounds went through this panel and 20% of them were active in at least one assay; those are over-represented in the sample as a whole.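 Growth was measured after 48 h exposure to one concentration of compound in 96-well plates. Values under 10 count as active.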 A number with no mark means an inactive call. Activity calls are given as the source filed them.

Assays:
Experiment in all cases: NCI-60 one-dose screen, 48 h (100 = growth as untreated, 0 = no growth, -100 = all killed)
Conditions in all cases: 10 µM unless noted
SR leukemia = tested on: SR leukemia
RPMI-8226 leukemia = tested on: RPMI-8226 leukemia
OVCAR-8 ovarian = tested on: OVCAR-8 ovarian
OVCAR-5 ovarian = tested on: OVCAR-5 ovarian
OVCAR-4 ovarian = tested on: OVCAR-4 ovarian
SK-OV-3 ovarian = tested on: SK-OV-3 ovarian
IGROV1 ovarian = tested on: IGROV1 ovarian
OVCAR-3 ovarian = tested on: OVCAR-3 ovarian
HS 578T breast = tested on: HS 578T breast
NCI/ADR-RES ovarian = tested on: NCI/ADR-RES ovarian

SMILES	growth (SR leukemia)	growth (RPMI-8226 leukemia)	growth (OVCAR-8 ovarian)	growth (OVCAR-5 ovarian)	growth (OVCAR-4 ovarian)	growth (SK-OV-3 ovarian)	growth (IGROV1 ovarian)	growth (OVCAR-3 ovarian)	growth (HS 578T breast)	growth (NCI/ADR-RES ovarian)
COc1ccc(NC(=O)[C@@H]2C[C@H]2c2ccccc2)c(C(N)=O)c1	77.6%	100%	99.1%	102%	107%	102%	-8.06% (active)	98.9%	102%	99%
CC(=O)OCC(=O)[C@@]1(O)CC[C@H]2[C@@H]3CCC4=CC(=O)CC[C@]4(C)[C@@]3(F)[C@@H](O)C[C@@]21C	99.8%	62.5%	93.8%	80.2%	105%	63.7%	116%	106%	112%	89.6%
C[C@@H]1[C@H]2[C@H](C=C3[C@@H]4CC[C@H]5Cc6nc7c(nc6C[C@]5(C)[C@H]4C[C@@H](O)[C@@]32C)C[C@@H]2CC[C@H]3C4=C[C@@H]5O[C@@]6(CC[C@](C)(CO)O6)[C@@H](C)[C@@]5(O)[C@@]4(C)[C@H](O)C[C@@H]3[C@@]2(C)C7)O[C@]12CCC(C)(C)O2	2.45% (active)	-29.9% (active)	50.9%	8.43% (active)	55.5%	9.45% (active)	38.6%	50%	-4.77% (active)	54%
c1ccc(CN=C(NCc2ccccc2)NCc2ccccc2)cc1	77.4%	43.5%	56.4%	100%	30.2%	73.5%	60.4%	51.4%	96.7%	86%
Cc1cnc2nc(-c3ccc(N(C)C)cc3)cn2c1	100%	117%	103%	78.4%	118%	119%	-14.9% (active)	107%	109%	85.9%
FCc1ncc(-c2ccc(C(F)(F)F)cc2)c(NC2CCCCCC2)n1	-18% [100 µM] (active)	4.24% [100 µM] (active)	15.8% [100 µM]	32.7% [100 µM]	27.2% [100 µM]	46.1% [100 µM]	27.2% [100 µM]	-85% [100 µM] (active)	41.4% [100 µM]	18.4% [100 µM]
NS(=O)(=O)c1ccc(N2CC(c3nc4ccccc4[nH]3)CC2=O)cc1 (stereo not given)	95.5%	103%	99.9%	84.4%	97.3%	89.7%	97.2%	104%	98.2%	103%
Cc1ccc(C(=O)Cc2ccccc2)c(O)c1	83%	115%	104%	99.1%	107%	127%	107%	110%	107%	108%
CCOC(=O)C(C(=O)OCC)C1CCCCC1	97.3%	101%	102%	105%	102%	108%	93.2%	110%	109%	109%
CCCCCN(CCCCC)CCCNc1c2c(nc3ccc(Cl)cc13)CCCC2	0.527% (active)	4.62% (active)	37.5%	41.2%	17.6%	66.6%	17.5%	58.1%	71.6%	48.9%
COc1ccc(CCN2C(=O)CCC3=C2CCCC3=O)cc1OC	101%	98.1%	102%	104%	102%	100%	108%	120%	94.6%	98.2%
Cc1ccc(C2=Nc3c(ccc4c(C)c(C)c(=O)oc34)OC2)cc1	103%	94.4%	98.6%	103%	116%	106%	98.5%	107%	110%	97.3%
COc1cnc2c(c1)C(=O)c1c-2n(CCCN2CCC(O)CC2)c(=O)c2cc(F)ccc12	0.0108% (active)	-26.2% (active)	-6.45% (active)	-8.07% (active)	-0.215% (active)	-31.6% (active)	1.69% (active)	-8.34% (active)	27.7%	0.114% (active)
N#Cc1c(-c2ccc(F)cc2)n2c(nc1=O)SC(=O)C2=O	91.3%	76.8%	98%	110%	100%	115%	108%	123%	104%	94.5%
CCOc1nc(-c2ccco2)n2nc(-c3ccco3)cc2n1	123%	84.4%	97%	108%	87.2%	110%	106%	122%	95.7%	99.5%
COc1ccc(OC)c2c1CCC1(C2)NC(=O)NC1=O (stereo not given)	102%	102%	97.8%	101%	101%	102%	110%	126%	85.6%	102%
c1ccc2c(-c3nc4ccccc4[nH]3)cccc2c1	12.5%	33.2%	47.4%	62.9%	77.3%	30.8%	44.1%	12.2%	44.5%	-16.2% (active)
CC(NC(=O)Oc1cccc2ccccc12)c1ccccc1 (stereo not given)	90.8%	109%	96.9%	123%	97.4%	111%	116%	103%	107%	97.6%
O=C(NCCNC(=O)Oc1cccc2ccccc12)Oc1cccc2ccccc12	97.8%	92.5%	100%	105%	96.4%	94.5%	65.2%	86.5%	104%	95.8%
CCN1CCN(c2nc(NNC(=O)Cc3ccccc3)nc(N3CCN(C(c4ccccc4)c4ccccc4)CC3)n2)CC1	-22.3% (active)	36.6%	64.4%	102%	86.6%	114%	64.1%	46.2%	96.1%	90.4%
COc1ccc2c(c1)[n+](=O)c(/C=C/C(=O)c1cc(OC)c(OC)c(OC)c1)c(C)n2[O-]	-10.6% (active)	-45.8% (active)	3.84% (active)	84%	62.8%	102%	32.1%	19.4%	90.7%	52.8%
